From ChEMBL document CHEMBL4888484, “Replenishing the malaria drug discovery pipeline: Screening and hit evaluation of the MMV Hit Generation Library 1 (HGL1) against asexual blood stage Plasmodium falciparum ,using a nano luciferase reporter read-out” (2022) come the findings set out here.

SMILES strings stand for the structures. Screen size: about 4,800 compounds; about 420 (8.8%) showed an effect of 50% or more. For the sample, strong results were picked, then their nearest neighbours and some compounds at random.

The test system of the assay is Plasmodium falciparum. Nature of the assay: Confirmatory screen in NF54 nanoGlo assay, in single point, at 2uM, 72h. Type of assay: functional, Erythrocyte. Conditions: timepoint 72 hour.
With `CCCN1CCN(CC(=O)Nc2sccc2C#N)c2cc(F)ccc21`, the “% Inhibition” value is 2%.

For the compound `COc1nc(-c2cccc(C(=O)N3C[C@@H]4CC[C@H](C3)C(=O)N4)c2)ncc1F`, the “% Inhibition” value was determined as 67%. The result for `Cn1ccnc1[C@@H]1CCCN1S(=O)(=O)c1c2c(nn1C)CCCC2` reads 4%. For `Cc1c(C(C)C)c(=O)n(-c2ccc(S(=O)(=O)N3CCN(c4nc5ccccc5nc4-c4ccccc4)CC3)cc2)n1C`, the “% Inhibition” value is recorded as -20%.

Regarding `COc1nccnc1N(C(C)=O)S(=O)(=O)c1ccc(NC(C)=O)cc1`, the “% Inhibition” value was -13%. For `O=C(Nc1ccc(-c2nc3cnccc3o2)c(Cl)c1)c1sc2ccccc2c1Cl`, the “% Inhibition” value was -5%.

As to `CCC(=O)N1CCc2sc(C(=O)NC3CCN(Cc4ccccc4)CC3)cc2C1`, the “% Inhibition” value is -5%. `c1csc(-c2noc(Cc3c[nH]c4ccccc34)n2)c1`: the “% Inhibition” value is on record as 21%. The result for `CC(=O)Nc1cc2c(cc1NC(C)=O)N(C(C)=O)CC2` reads -15%. For `Cc1cccc(CN(Cc2cccc(C)n2)C[C@H]2CCCCO2)n1` the value was 90%; for `CC[n+]1c(C)n(C2CCCCC2)c2ccc(C(=O)OC)cc21`, 0%; for `O=S(=O)(Nc1cccc(-c2nnc3n2CCC3)c1)c1ccc2c(c1)OCCCO2`, -12%. The result for `COc1ccccc1N1CCN(Cc2nc3ccccc3c(=O)n2-c2ccc(F)cc2)CC1` reads 6%. `C=CCS(=O)(=O)NC(=O)c1cc(C)c(C)cc1Cl`: the “% Inhibition” value was -2%. Turning to `COc1cc(NC(=O)N2CC(c3noc(-c4ccccc4)n3)C2)cc(OC)c1OC`, the “% Inhibition” value was 2%.

Consider `Cc1cc(=O)n(CC(=O)N2CCC(C)CC2)c(-c2ccc(F)cc2)n1`, for which the “% Inhibition” value was -4%. For `c1ccc(CC2=NCCc3ccccc32)cc1` the value was 65%; for `CCCc1nc(N2CCCN(C(=O)C3CCCCC3)CC2)c2c(C)nn(-c3ccccc3)c2n1`, 0%. On to `CC(C)(C)NC(=O)CNC(=O)c1cccc(F)c1`, for which the “% Inhibition” value was -13%. With `CCN1CCN(c2cccc(NC(=O)c3ccc4[nH]c5ccccc5c(=O)c4c3)c2)CC1`, the “% Inhibition” value was found to be 93%. The result for `COc1ccccc1OCc1nn2c([C@H]3CCCN(S(C)(=O)=O)C3)nnc2s1` reads -3%; that for `CN(C)CCCNCc1ccc(Cl)cc1Cl`, -3%. `Cc1[nH]ccc(=O)c1Cc1c(Cl)cccc1Cl`: the “% Inhibition” value is -16%. The result for `COCCN(CC1CN(Cc2ccccc2OC)CC1c1ccccc1OC)C(=O)COC` (stereo unspecified) reads -2%; that for `c1ccc(C2=NN(c3ccc(-c4cc(-c5ccccc5)[n+](-c5ccccc5)c(-c5ccccc5)c4)cc3)[C@H](c3ccccc3)C2)cc1`, 94%. As to `O=C(c1ccc(O)cc1)C1CCN(C[C@H](O)C(F)(F)F)CC1`, the “% Inhibition” value worked out at 5%. For the compound `Cc1nn(-c2nc3ccccc3[nH]2)c(O)c1Cc1ccccc1`, the “% Inhibition” value is given as 2%. The result for `O=S(=O)(Nc1ccc(F)cc1OCC1CC1)c1cn[nH]c1` reads -12%; that for `Nc1cc(C(F)(F)F)c(Br)cc1Br`, -16%; that for `Cc1nc2c(sc(=S)n2-c2ccc(Cl)c(Cl)c2)c(=O)[nH]1`, -2%.

For the compound `Cn1c(=O)c2c(ncn2CC(=O)N(Cc2ccccc2)C2CC2)n(C)c1=O`, the “% Inhibition” value is -4%. The result for `CCc1n[nH]c(C(=O)N2CC3CCCN3CC2CC)c1Br` (stereo unspecified) reads 7%; that for `Cc1ccccc1CNC(=O)[C@H]1CCCN(c2nc3ccccc3[nH]c2=O)C1`, -1%; that for `O=C(Nc1[nH]c(=O)ncc1F)c1coc(-c2ccccc2)n1`, 80%. As for `O=C(Cn1cnc2cc3c(cc21)OCCCO3)N1CCc2ccccc21`, the “% Inhibition” value was 0%. For `Cc1nnc(NC(=O)[C@H](C)c2ccc(-c3ccccc3)c(F)c2)s1` the value was -19%. The result for `CC(C)[C@H](Nc1ccc2nccnc2n1)c1nnc2n1CCC2` reads -8%; that for `N#Cc1ccc(CNc2ccccc2OCC(F)F)o1`, -10%; that for `CCOC(=O)c1c(CN2CCCC2)n(C)c2cc(-c3cccnc3)c(O)c(Cn3ccnc3)c12`, 60%. Regarding `c1cn(CCCOc2ccc3c(c2)OCO3)nn1`, the “% Inhibition” value turned out to be 3%. The result for `O=C(c1ccco1)N1CC(n2cnnc2[C@@H]2CCCO2)C1` reads -2%.

One may read the % Inhibition as the relative decrease from the control value, in per cent.
